PMC4336329 (PLoS ONE, 2015)
Screen size: about 310,000 compounds; about 14,000 (4.5%) showed an effect of 50% or more. The effect is printed as a negative number. The full list was thinned out, with strong results kept by preference.

Molecular target: human ether-à-go-go-related gene (hERG) potassium channel (human, UniProt Q12809)
Assay: primary screen, population patch clamp on CHO cells stably expressing hERG; higher = less effect of the substance
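Also: peak tail current of the secondary pulse compared with the same well before compound.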

Chain of human ether-à-go-go-related gene (hERG) potassium channel (Q12809 whole entry, looked up): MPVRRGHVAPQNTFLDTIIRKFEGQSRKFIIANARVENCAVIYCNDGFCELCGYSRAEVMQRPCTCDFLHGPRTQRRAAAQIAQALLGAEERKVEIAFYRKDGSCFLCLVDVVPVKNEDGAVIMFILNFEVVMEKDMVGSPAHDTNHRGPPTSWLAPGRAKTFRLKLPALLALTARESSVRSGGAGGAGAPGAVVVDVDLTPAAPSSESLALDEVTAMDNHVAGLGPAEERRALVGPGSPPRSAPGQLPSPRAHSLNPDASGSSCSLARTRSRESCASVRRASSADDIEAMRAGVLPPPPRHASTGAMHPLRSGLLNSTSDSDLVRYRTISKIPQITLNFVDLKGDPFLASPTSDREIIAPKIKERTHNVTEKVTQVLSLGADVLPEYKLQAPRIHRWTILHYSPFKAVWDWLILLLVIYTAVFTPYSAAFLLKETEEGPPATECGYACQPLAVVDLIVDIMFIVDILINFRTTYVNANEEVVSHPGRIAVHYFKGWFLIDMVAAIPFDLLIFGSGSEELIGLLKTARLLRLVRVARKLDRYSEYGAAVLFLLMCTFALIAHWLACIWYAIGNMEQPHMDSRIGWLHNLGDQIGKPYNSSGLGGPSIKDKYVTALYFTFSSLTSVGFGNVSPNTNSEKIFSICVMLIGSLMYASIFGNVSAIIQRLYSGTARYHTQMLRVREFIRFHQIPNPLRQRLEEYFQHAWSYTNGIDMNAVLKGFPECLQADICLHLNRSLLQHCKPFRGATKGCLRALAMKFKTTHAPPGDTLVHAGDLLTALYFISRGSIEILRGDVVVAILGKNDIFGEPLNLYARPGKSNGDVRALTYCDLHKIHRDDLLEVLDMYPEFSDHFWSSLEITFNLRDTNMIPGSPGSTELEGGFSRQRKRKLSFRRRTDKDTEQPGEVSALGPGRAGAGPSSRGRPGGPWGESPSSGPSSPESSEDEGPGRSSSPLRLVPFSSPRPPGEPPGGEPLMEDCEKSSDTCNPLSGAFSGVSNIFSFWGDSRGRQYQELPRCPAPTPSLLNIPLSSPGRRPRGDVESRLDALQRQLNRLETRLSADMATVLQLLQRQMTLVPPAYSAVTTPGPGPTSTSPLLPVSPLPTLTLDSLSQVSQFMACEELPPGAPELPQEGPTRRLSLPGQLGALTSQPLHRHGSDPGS

Structure (SMILES) | hERG current change (%, negative = inhibition) at 10uM
NC(=O)CC(NC(=O)c1cccc(Br)c1)c1ccc(NC2CCCCCCCCCCC2)c([N+](=O)[O-])c1 (stereo not shown) | 5.21%
N#Cc1ccsc1NC(=O)CN1CCN(S(=O)(=O)c2cc(Cl)ccc2Cl)CC1 | -32%
Cc1ccc(N2CCN(CCCCN3C(=O)C4CCCN4C3=O)CC2)cc1.Cl (stereo not shown) | -23.9%
CC1(C)Cc2c(C#N)c(NCCN3CCOCC3)nc(-c3ccco3)c2CO1 | -6.23%
CCCCCCCCCC[N+](C)(C)CC/C=C1/c2ccccc2Sc2ccc(Cl)cc21.[Br-] | -76.6%
Cc1ccc(-n2c(C)nnc2SCC(=O)N2CCc3ccccc3C2)cc1 | -53.3%
CCN(CC)S(=O)(=O)c1cc(NC(=O)C2CCN(c3ncnc4sc(C)c(C)c34)CC2)ccc1Cl | 23.3%
CC(=O)Nc1nc(N)n(-c2ccccc2)n1 | 3.2%
O=C(COc1ccccc1)N1CCN(C2CCCC2)CC1.O=C(O)C(=O)O | -13.2%
O=C(c1ccccc1)N1CCN(c2ccc([N+](=O)[O-])c(NCC3CCCO3)c2)CC1 (stereo not shown) | -76.9%
CC(CNC(=O)C(C)C)NC(=O)C(C)C (stereo not shown) | 7.92%
O=C(C1CCCN(CCCc2ccccc2)C1)N1CCCCCC1.O=C(O)C(=O)O (stereo not shown) | -46.2%
O=C(O)C(=O)O.O=C(c1cccc(F)c1)N1CCN(Cc2cccc(Br)c2)CC1 | -48.6%
CCC(C)N1CC23C=CC(O2)C(C(=O)OCc2ccccc2)C3C1=O (stereo not shown) | 5.54%
CCOc1ccc(NC(=O)C(=O)NCC2CCCN2CC)cc1 (stereo not shown) | -16.4%
COc1ccc2nc(Nc3nc(CSc4nnnn4-c4ccccc4)cc(=O)[nH]3)nc(C)c2c1 | -42.1%
CCN1CCN(C(=O)/C=C/c2ccc(C(C)C)cc2)CC1 | -35.2%
COc1ccc(CCC(C)NCCc2ccc(Cl)cc2Cl)cc1 (stereo not shown) | -71.8%
O=[N+]([O-])c1ccc(OCCn2cnc3ccccc32)cc1 | -68.1%
CSc1ccc(S(=O)(=O)NCc2ccccc2)cc1 | 13.1%
O=C1c2ccc(Cl)cc2S(=O)(=O)c2cccc(C(=O)N3CCN(c4ccc(Cl)cn4)CC3)c21 | -39.9%
COc1ccc(C(=O)Nc2nc3ccccc3[nH]2)cc1OC | -6.47%

Structure (SMILES) | hERG current change (%, negative = inhibition) at 10uM
CC(C)NC(=O)CN1C(=O)CSc2ccc(S(=O)(=O)N3CCCC3)cc21 | 15.6%
CN(C)CCCN(C(=O)COc1ccccc1)c1nc2c(Cl)cccc2s1.Cl | -66.9%
O=C(OCn1nnc2ccccc2c1=O)c1cc(-c2ccccc2)nc2ccccc12 | 6.74%
CN(C)C1=NC[C@H](Cc2ccccc2)N1CC1CCCC1 | -16.9%
COc1ccc(NC(=O)CN2CCN(c3c(C)cc(C)cc3C)CC2)cc1 | 3.97%
O=[N+]([O-])c1cc(CN2CCCC2)ccc1Sc1ccc(Cl)cc1 | -93.8%
Cc1ccc(-n2ncc(C(=O)N3CCN(C(=O)c4ccco4)CC3)c2C2CCN(C(=O)OC(C)(C)C)CC2)cc1C | 0.366%
O=C(Nc1cc(F)ccc1F)c1cccc(-n2cnnn2)c1 | -18.3%
COc1cc(C(=O)N/N=C/c2ccc(OC(=O)c3ccccc3Cl)c(OC)c2)ccc1O | 13.4%
COCCN(Cc1ccccc1)C(=O)c1cccc(S(=O)(=O)N2CCCc3ccccc32)c1 | -21.2%
Cc1nc(Nc2ccc(S(N)(=O)=O)cc2)sc1-c1ccccc1 | 12.9%
CSc1ccc(-c2nc(CSCC(=O)NCCCN3CCCC3=O)c(C)o2)cc1 | -14.4%
O=C(NCCc1ccccn1)c1cc(-c2ccc(Cl)cc2)nc2ccccc12 | -19.6%
c1coc(CNc2nc3ccccc3n2CCN2CCOCC2)c1 | -33.2%
Cc1cccc(N2CCN(C(=O)C3CCCCC3)CC2)c1C | -24.8%
CCc1ccccc1NC(=O)c1cc(S(=O)(=O)N(C)C)ccc1N1CCCC1 | -32.2%
CC(C)(C)c1ccc(OCC(O)CN2CCN(c3ccccn3)CC2)cc1.Cl (stereo not shown) | -16%
CC(=O)N1CCN(CC(=O)Nc2sccc2C#N)CC1 | 17.8%
CC(C(=O)Nc1ccccc1-c1ccccc1)N1CCOCC1 (stereo not shown) | -2%
Cc1ccc(Nc2nc(N)nc(CN3CCN(Cc4ccccc4)CC3)n2)cc1Cl | -76.4%
CCOC(=O)N1CCC(NC(=O)c2cc(S(=O)(=O)N3CCC4(CC3)OCCO4)ccc2F)CC1 | -6.9%
